Screens as filed in PubChem BioAssay.
Hits are enriched below; roughly 4.3% of the tested compounds scored in any of these assays.
GLP-1R inv ag – acts as inverse agonist at human GLP-1 receptor; P43220; HEK293 GLP-1R CRE-luciferase, luminescence, 24 h; GLP-1R form is constitutively active; Potency, µM (doses to about 38.3 µM), most hits filed as inhibitors; 410,000 tested, 1.6% active; AID 624417; further: nearly all actives have a fitted effect of over 55% in size
Target sequence (P43220 whole entry, looked up): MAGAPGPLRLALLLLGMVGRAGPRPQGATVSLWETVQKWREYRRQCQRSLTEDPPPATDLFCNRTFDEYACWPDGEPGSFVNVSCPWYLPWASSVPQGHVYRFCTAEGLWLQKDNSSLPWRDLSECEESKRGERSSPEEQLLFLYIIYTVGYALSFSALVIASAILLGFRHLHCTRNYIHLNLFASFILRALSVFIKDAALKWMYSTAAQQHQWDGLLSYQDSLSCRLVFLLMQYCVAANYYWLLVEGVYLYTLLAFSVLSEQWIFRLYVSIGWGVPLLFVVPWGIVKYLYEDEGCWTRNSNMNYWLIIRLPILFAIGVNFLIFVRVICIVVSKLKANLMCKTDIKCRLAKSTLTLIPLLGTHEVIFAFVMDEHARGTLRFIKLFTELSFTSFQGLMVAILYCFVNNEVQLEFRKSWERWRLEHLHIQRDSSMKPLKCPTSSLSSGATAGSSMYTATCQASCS
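qHTS in 1536-well format: reporter HEK293 cells expressing constitutive GLP-1R activity in DMEM + 10% Nu serum, 24 hr with compounds at 37 deg C, luminescence read after 12 min with detection reagent.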
GLP-1R agonist – GLP-1 receptor (human) agonism; AID 624172; Potency, µM (titrated, usually from 45.6 µM), usual class: activators; HEK293 GLP-1R CRE-luciferase, luminescence, 4-6 h; cells express a hypersensitive GLP-1R form; 380,000 tested, 0.007% active; P43220
D3 ag – D3 dopamine receptor (human) agonism; 410,000 tested, 0.58% active; D3R DiscoveRx beta-arrestin cells, luminescence, 90 min; max activation, %; P35462; in the data active means max activation above about 30%
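Agonist mode: compounds and dopamine controls were applied to plated cells for 90 min at 37 degrees C after an overnight attachment at 1500 cells/well. Luminescent read-out followed 30 - 60 minutes at room temperature with DiscoveRx detection reagent.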
D3 antag – antagonists of human D3 dopamine receptor. max response, negative = inhibition, %. 360,000 tested, 2.5% active. P35462. D3R cells, DiscoveRx beta-arrestin luminescence, antagonist mode; stronger effect = lower value; in the data active means max response below about -50%; inconclusive means no clear call, values can overlap the other calls
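Cells expressing the human receptor were seeded at 1500 cells/well, incubated overnight at 37 degrees C in 5% CO2, then exposed to library compounds with dopamine controls for 90 minutes at 37 degrees C before luminescent detection.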
Of the large screens only hits and unclear results are named; the others gave an inactive call. Unless noted, the call rests on the fitted dose curve; in most records, active means well fitted curve in the direction sought with a large enough effect; inconclusive means small, poorly fitted or top-dose-only effect, or another doubt; inactive means no such curve, though single readings can be large; an effect the other way counts as inactive or inconclusive.

O=c1oc2ccccc2c(Nc2cccc3ccccc23)c1[N+](=O)[O-]	D3 antag -63
O=C(C1CCCCC1)N(Cc1cccnc1)c1nc2ccc(F)cc2s1	GLP-1R inv ag 11.2µM (no result: GLP-1R agonist, D3 antag)
O=C(Nc1cccc(Cl)c1)Nc1cccc(C(=O)O)c1	GLP-1R inv ag inconclusive
O=C(Nc1ccc(Br)cc1)C1CCCN(S(=O)(=O)c2ccc(Br)s2)C1 (stereo not given)	none (no result: GLP-1R agonist, D3 antag)
Cc1cc(C)cc(N2C(=O)CSC23C(=O)N(CC(=O)Nc2ccc(F)cc2F)c2ccccc23)c1 (stereo not given)	none (no result: D3 antag)
COc1ccc(CNc2ncnc3onc(-c4ccc(F)cc4)c23)cc1	GLP-1R inv ag inconclusive (no result: GLP-1R agonist, D3 antag)
Oc1ccc(/C=N/Nc2nc(N3CCCCCC3)nc(N3CCCCCC3)n2)c(O)c1	GLP-1R inv ag inconclusive, D3 ag 37.2
Cc1cc(NC(=O)c2cnc3c(-c4ccccc4)c(C)nn3c2C)ccc1Br	GLP-1R inv ag inconclusive, D3 ag 34.0 (no result: GLP-1R agonist, D3 antag)
COc1ccccc1N1CCN(CCN2C(=O)CC(=C3c4ccccc4-c4ccccc43)C2=O)CC1	D3 antag -76
CC(C)c1ccc(C2NC(=O)NC3=C2CCc2ccccc23)cc1 (stereo not given)	GLP-1R inv ag inconclusive
C=C(C)COc1ccc(-c2[nH]ncc2Oc2ccccc2OC)c(O)c1	D3 antag inconclusive
COc1ccc(CNC(=O)c2ccc(NC(=O)N3CCCCc4ccccc43)cc2)c(OC)c1	GLP-1R inv ag 11µM (no result: GLP-1R agonist, D3 antag)
CCCn1c(C(C)Nc2nc(-c3ccc(C)cc3)cs2)nc2ccccc21 (stereo not given)	GLP-1R inv ag 11.2µM
CC(=O)c1cccc(N(C(=O)Cn2nnc3ccccc32)C(C(=O)NCc2ccccc2)c2ccc(F)cc2)c1 (stereo not given)	none (no result: GLP-1R agonist, D3 antag)
CC(C)Oc1ccc(CNC(=O)C2CCN(C(=O)N3CC(C)Oc4ccccc43)CC2)cc1 (stereo not given)	GLP-1R inv ag inconclusive (no result: GLP-1R agonist, D3 antag)
Cc1ccc(NC(=O)COc2ccc3oc4c(c3c2)CCCC4)c(C)c1	none (no result: D3 antag)
CCn1cc(C(=O)N2CCN(c3ccccc3OC)CC2)c(=O)c2cc(S(=O)(=O)N3CCC(C)CC3)ccc21	none (no result: D3 antag)
CCCNC(=O)C1(C)CCCN(Cc2cccc3ccccc23)C1 (stereo not given)	GLP-1R inv ag 10µM
CCCNC(=O)C1(C)CCCN(Cc2csc(-c3ccccc3)n2)C1 (stereo not given)	GLP-1R inv ag inconclusive, D3 ag 45, D3 antag -66
C=CCNc1nc(Nc2ccc(-c3nc4ccccc4o3)cc2)nc(N2CCOCC2)n1	GLP-1R inv ag inconclusive, D3 ag 33
COc1ccc(CC(=O)NCCc2sc(-c3ccc(Cl)cc3)nc2C)cc1OC	none (no result: GLP-1R agonist, D3 antag)
COc1ccc(C(=O)NCc2ccc3c(c2)CCN3C(=O)c2cccc(C)c2)cc1OC	none (no result: GLP-1R agonist, D3 antag)
COc1cccc(CNC(=O)Cn2c(SCC(=O)Nc3ccc(F)cc3)nc3ccccc32)c1	none (no result: GLP-1R agonist, D3 antag)
CCOc1ccc(CN2C(=O)c3ccccc3Sc3ccc(C(=O)NCc4ccc5c(c4)OCO5)cc32)cc1	none (no result: GLP-1R agonist, D3 antag)
Brc1ccccc1OCCN1CCCC1	D3 antag -62
Cc1nc2nc(SCc3c(F)cccc3Cl)nn2c(C)c1Cc1ccccc1	GLP-1R inv ag inconclusive (no result: GLP-1R agonist, D3 antag)
COc1cc(NC(=O)C(CC(C)C)NS(=O)(=O)c2ccc3c(c2)CCN3C(C)=O)cc(OC)c1 (stereo not given)	none (no result: GLP-1R agonist, D3 antag)
Cn1cc(CN2CCC(C(=O)NC(c3ccc(F)cc3)c3ccc4ccccc4n3)CC2)c2ccccc21 (stereo not given)	GLP-1R inv ag inconclusive, D3 antag -58.0
Cc1ccc(C(CC(=O)NCC2(c3ccccc3)CCCC2)c2ccccc2)c(O)c1 (stereo not given)	GLP-1R inv ag inconclusive (no result: GLP-1R agonist, D3 antag)
O=C(NCc1cccnc1)c1nn(-c2ccccc2F)nc1CO	none (no result: GLP-1R agonist, D3 antag)
CCCn1ncc(CN2CCC(C(=O)Nc3cccc(-c4cccc(F)c4)c3)CC2)c1C	GLP-1R inv ag inconclusive
CC(C)c1ccc(NC(=O)c2cc(S(=O)(=O)N3CCCCC3)cn2C)cc1	none (no result: D3 antag)
Cc1oc(-c2ccc(C(=O)NCCc3ccc(Cl)cc3)cc2)nc1CSc1ccccc1	none (no result: GLP-1R agonist, D3 antag)
CCC(Oc1ccccc1)C(=O)NC1CCCCCC1 (stereo not given)	GLP-1R inv ag 10µM
Fc1cccc(Cc2c(-c3ccccc3)nc3c(Cl)cc(C(F)(F)F)cn23)c1	D3 ag 62
Cc1cc(Br)cn2c(Cc3ccccc3)c(-c3cccc(Cl)c3)nc12	GLP-1R inv ag inconclusive, D3 antag -60
CC(C)c1ccc(NC(=O)C(C)N(c2ccccc2)S(C)(=O)=O)cc1 (stereo not given)	GLP-1R inv ag inconclusive (no result: D3 antag)
C=CCc1ccc(OCC(O)CN2CCN(c3ccccc3OC)CC2)c(OC)c1 (stereo not given)	GLP-1R inv ag inconclusive, D3 antag -103
O=C(C[C@H]1C(=O)N(CCc2ccccc2)C[C@@H]1Cc1ccccc1)Nc1ccc(Br)cc1	GLP-1R inv ag 7.94µM
CCOc1ccc(CO[C@@H]2O[C@H](CO)[C@@H](O)[C@H](O)[C@H]2NC(C)=O)cc1OC	none
CC(CCc1ccccc1)NCC#N (stereo not given)	D3 ag 32
CCN(CC)CCNC(=S)Nc1ccc2nc(N3CCN(CC)CC3)cc(C)c2c1	GLP-1R inv ag 2.51µM
COc1ccc(OC)c(NC(=O)Nc2cccc3ccccc23)c1	D3 antag -57
S=c1[nH]nc(-c2ccccn2)n1/N=C/c1ccc(Cl)c(Cl)c1	none
O=C(CCc1nnc2ccc(NCc3ccc(F)cc3)nn12)NC1CCCC1	none
S=C(Nc1ccc(Cl)c(Cl)c1)NC1CCCCC1	none
Cc1ccc(Cl)cc1N(C)C(=O)c1cc2ccc3cccnc3c2[nH]1	GLP-1R inv ag inconclusive (no result: GLP-1R agonist, D3 antag)
Cc1cc(=O)n(CC(=O)NC(C)c2ccccc2)c2c1c(C)nn2-c1cccc(F)c1 (stereo not given)	none (no result: GLP-1R agonist, D3 antag)
CCOC(=O)c1sc2nc(CSc3ccccc3)nc(N3CCC(C(N)=O)CC3)c2c1C	GLP-1R inv ag inconclusive
CCN1CCN(c2ncc(C(=O)Nc3cc(Cl)c(OC)cc3OC)c3ccccc23)CC1	none
CCOc1c(Cl)cc(/C=C/C(=O)N(CC)CC(=O)Nc2ccc(NC(C)=O)cc2)cc1OC	D3 antag -52.7
O=C(c1ccc2c3c(cccc13)CC2)C1CCCN(Cc2ccccn2)C1 (stereo not given)	GLP-1R inv ag inconclusive, D3 antag -51
O=C(NC1CCCCC1)Sc1ccc(Cl)cc1	D3 antag -90.6
Cc1nc(Nc2ccc(F)cc2)[nH]c(=O)c1CCC(C)C	GLP-1R inv ag 7.94µM
Cc1ccc2c(c1)-c1c(cnn1CC(=O)N1CCN(c3cc(C)ccc3C)CC1)CO2	none (no result: GLP-1R agonist, D3 antag)
Cc1cn2c(=O)cc(COc3ccc(NC(=O)c4ccccc4C)cc3)nc2s1	none (no result: D3 antag)
Cc1ccc(-n2c(C)c3c(C)nnc(C)c3c2C)cc1C	D3 antag -58
Cc1nc(-c2cccc(NC(=O)Nc3ccc([N+](=O)[O-])cc3)c2)no1	GLP-1R inv ag 3.5µM (no result: D3 antag)
